TGFb SMAD3 inh = qHTS for Inhibitors of TGF-b; HepG2 CAGA-GFP TGF-b/SMAD3 reporter, GFP fluorescence, 18 h; TGF-beta stimulated, 500 pg/mL final; Potency, µM (doses to about 46.1 µM), for the others: at the top dose activity, negative = inhibition, actives largely listed as inhibitors; hit rate 1.2% among 410,000; further: on the % scale 0 is the no-effect control and ±100 the full control effect; nearly all actives have a fitted effect of over 65% in size
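First, reporter cells (HEPG2 CAGA-GFP) rested 2 h at 37 degrees C. Next, compounds were pinned in and TGF-beta added to 500 pg/mL final. After 18 h, GFP was imaged per cell and summed per well.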
Nrf2 inh = Nrf2 qHTS screen for inhibitors | A549 ARE-Fluc reporter, luciferase luminescence, 18-24 h | Potency, µM (top dose mostly 46 µM), inactives show at the top dose activity change, negative = inhibition, hits mostly inhibitors | hit rate 2.1% among 360,000 | AID 504444, 2011; further: on the % scale 0 is the no-effect control and ±100 the full control effect; nearly all actives have a fitted effect of over 60% in size
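Concentration-response testing used A549 ARE_Fluc cells at 5000 cells/well. Following an 18-24 h compound incubation, viability was read by fluorescence (Ex 405/Em 525) and luciferase output by luminescence.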
A549 tox = Nrf2 qHTS screen for inhibitors: counterscreen for cytotoxicity; A549 ARE-Fluc cells, CellTiter-Fluor viability, 18-24 h; Potency, µM (highest dose often 46 µM), inactives show at the highest dose activity change, negative = cytotoxicity, actives largely listed as inhibitors; hit rate 0.16% among 390,000; further: on the % scale 0 is the no-effect control and ±100 the full control effect
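A549 ARE_Fluc cells in 5% FBS OPTI-MEM were exposed to compounds in concentration-response for 18-24 h at 37 deg C. Viability was read by CellTiter-Fluor fluorescence (Ex 405/Em 525) after 30 min, before the luciferase read.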
HepG2 viability = qHTS for Inhibitors of TGF-b: Cytotox Counterscreen | HepG2 CAGA-GFP viability, ATP luminescence, 18 h | Potency, µM (highest dose often 46.1 µM), for the others: top-dose activity change, negative = cytotoxicity, usual class: cytotoxic | hit rate 0.76% among 410,000 | AID 588856, 2011
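CellTiter-Glo luminescence gave cytotoxicity after 18 hours at 37 degrees C. The cells were HepG2 CAGA-GFP in 1% FBS DMEM, stimulated with 500 pg/mL TGF-beta after compound addition. %Activity was normalised to no-cell wells (complete cell-killing) and DMSO (no toxicity), and curves were fitted and classified.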
S2 tox = Viability Counterscreen for Primary qHTS for Inhibitors of ATXN expression; S2 cells (HEK-293 line with an ATXN2-luciferase reporter) viability, CellTiter-Fluor protease fluorescence, 24 h; Potency, µM (titrated, usually from 56.7 µM), usual class: cytotoxic; hit rate 0.49% among 400,000; further: nearly all actives have a fitted effect of over 40% in size
ATXN2 expr inh = Primary qHTS for Inhibitors of ATXN expression; HEK-293 ATXN2-luciferase reporter, luminescence, 24 h; Potency, µM (top dose mostly 57 µM), for the others: top-dose activity change, negative = inhibition, most hits filed as inhibitors; hit rate 0.72% among 360,000; AID 1745845, 2022; further: on the % scale 0 is the no-effect control and ±100 the full control effect; nearly all actives have a fitted effect of over 55% in size
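ATXN2-luciferase reporter cells (luciferase flanked by upstream and downstream ATXN2 gene portions) were treated 24 h at 37 °C with compounds at up to 57 uM. SteadyGlo luminescence gave expression; GF-AFC fluorescence gave viability.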
An asterisk follows results filed as active; i = inactive; ? = inconclusive; . = no result given. Most compounds without a hit are left out; they make up all but 3.8% or so of the library. The call rests on the fitted dose curve; in most records, active means well fitted curve in the direction sought with a large enough effect; inconclusive means small, poorly fitted or top-dose-only effect, or another doubt; inactive means no such curve, though single readings can be large; an effect the other way counts as inactive or inconclusive. Potency means the concentration at half of the fitted maximal effect.

SMILES | TGFb SMAD3 inh | Nrf2 inh | A549 tox | HepG2 viability | S2 tox | ATXN2 expr inh
O=c1c2ccccc2nc2c3ccccc3cnn12 | -2% | 29% | 0% | -28% | i | 12%
CCCSc1ncc(Cl)c(C(=O)N(Cc2ccc(Cl)cc2)Cc2ccco2)n1 | . | 21µM* | -5% | -20% | . | .
CCOc1ccc(S(=O)(=O)N2CCN(C(=S)NCc3ccccc3)CC2)cc1 | ? | 26µM* | 3% | -2% | i | .
CCCCCc1ccc(OCCCC[n+]2cccc(C)c2)c(CCCCC)c1 | ? | ? | ? | -101% | ? | 10µM*
CC(=O)Nc1ccc(CNc2nc(NC(C)C)nc3cc(-c4ccccc4)sc23)cc1 | ? | . | . | -113% | ? | 22µM*
C=CCC[C@@H](Cc1ccc(F)cc1)C(=O)OC[C@H](Cc1c[nH]c2ccccc12)NC(=O)[C@H](CC=C)CC(=O)N(CCO)Cc1ccccc1 | ? | ? | ? | -35% | 22µM* | -17%
COc1nnc(-c2ccc(N3CCCCC3)c(NC(=O)c3ccc(C)cc3)c2)c2ccccc12 | -14% | 7% | -1% | -5% | i | 13%
O=C1NC[C@H](Cc2ccccc2)N(C[C@H]2CCCN2C[C@H](Cc2ccccc2)N2C[C@H](Cc3ccccc3)N(CC3CCCCCC3)C(=O)C2=O)C1=O | ? | ? | ? | -70% | 18µM* | ?
O=C(O)CCCCCCCCc1cn(Cc2ccc(C(=O)c3ccccc3)cc2)nn1 | 7.9µM* | 16% | -3% | -24% | i | -14%
NC(=O)CC(NC(=O)c1ccc(Br)cc1)c1ccc(N2CCN(c3ccc(F)cc3)CC2)c([N+](=O)[O-])c1 (stereo not drawn) | -22% | ? | -17% | -33% | ? | 0%
Cn1cnnc1SCc1ccc(C(=O)N/N=C(/CCC(=O)O)c2ccc(C(C)(C)C)cc2)cc1 | 9% | 1% | -9% | 1% | i | 8%
CC1N(C(=O)N2CCOCC2)CCN1S(=O)(=O)c1ccc(Cl)cc1 (stereo not drawn) | 2% | -3% | -3% | 3% | i | 10%
COCCNC(=O)C(c1cccs1)N(Cc1cccs1)C(=O)Cn1nnc2ccccc21 (stereo not drawn) | 0% | -7% | 1% | 1% | i | 6%
COc1cccc(Cl)c1NC(=O)N1CCc2c([nH]c3ccccc23)C1C(F)(F)F (stereo not drawn) | ? | 3% | -9% | -38% | ? | ?
CCCCCCCCNC(=S)NCCN1CCCCC1 | ? | -10% | 8% | -23% | 25µM* | .
Cc1nc(-c2cccc(NC(=O)c3cccs3)c2)cs1 | 1% | -13% | -12% | -10% | i | 28%
CCOC(=O)c1sc(NC(=O)c2cccnc2)c(C#N)c1C | 30% | 10% | 0% | -4% | i | 4%
C=CC[C@@H](Cc1ccc(F)cc1)C(=O)OC[C@H]1CCCN1C(=O)[C@@H](CC=C)CC(=O)N[C@H](CO)Cc1ccccc1 | ? | 18µM* | ? | -3% | ? | 0%
O=c1[nH]c(=S)c2[nH]cnc2[nH]1 | -2% | -16% | -2% | -13% | . | .
C(=NNc1ccc2ccccc2n1)c1ccccn1 | ? | . | . | -37% | 2µM* | -78%
COCCCn1c(O)c(/C=C2\N=C(C#N)C(=Nc3ccc(C)cc3)O2)sc1=S | ? | ? | ? | -50% | 35µM* | ?
CC(=O)c1cccc(NC(=O)c2cccc3c(-c4cccc(C(N)=O)c4)coc23)c1 | -5% | . | . | -5% | ? | 32µM*
CC(C)N1C/C(=C/c2ccsc2)C(=O)/C(=C/c2ccsc2)C1 | 7.9µM* | -1% | -1% | -33% | . | ?
CCOC(=O)c1c(SCCN2CCCCC2)n(-c2ccccc2)c(=S)n(-c2ccccc2)c1=O | 0% | 3% | 9% | 0% | ? | 20µM*
CCOC(=O)c1sc(NC(=O)c2ccc(S(=O)(=O)N3CCCCCC3)cc2)nc1-c1ccccc1 | 5% | ? | -7% | 2% | i | -13%
SMILES | TGFb SMAD3 inh | Nrf2 inh | A549 tox | HepG2 viability | S2 tox | ATXN2 expr inh
CC(C(=O)Nc1ccc2c(c1)OCO2)N1CCC(N2CCCCC2)CC1 (stereo not drawn) | 2% | 3% | -4% | -12% | ? | .
CC(C)(C)NC(=O)C(c1ccncc1)N(C(=O)C1CSC(=O)C1)c1ccccc1 (stereo not drawn) | 1% | 1% | 0% | -22% | . | 12%
Cc1onc(-c2ccccc2)c1C(=O)N/N=C/c1c[nH]c2ccccc12 | -17% | 15µM* | ? | -90% | i | ?
O=c1c(Cl)c(N2CCCCC2)cnn1-c1nc2ccccc2[nH]1 | -1% | 16µM* | -1% | -41% | i | ?
Nc1ccn([C@@H]2O[C@H](CO)[C@@H](O)[C@H]2O)c(=O)n1 | -4% | -16% | 2% | 4% | i | ?
O=C(NCc1ccccc1F)c1ccc(S(=O)(=O)Nc2cccc(C(F)(F)F)c2)cc1 | -20% | ? | -1% | -11% | i | 3%
O=C(Cn1c(C(=O)N2CCN(C3CCCC3)CC2)cc2sccc21)c1ccccc1 | -9% | . | -15% | -34% | ? | -3%
Cc1cc(NC(=O)c2ccc3c(c2)OCCO3)no1 | -2% | ? | ? | -24% | i | 11µM*
O=C(C1CCN(S(=O)(=O)c2ccc(-n3cnnn3)cc2)CC1)N1CCCCC1 | -1% | 13µM* | -2% | -3% | i | -21%
C=CCN(CC=C)Cc1cc(=O)oc2cc(C)c(Cl)cc12 | ? | . | . | -8% | i | 7%
O=C1C=C(C2CCCCC2)C(=O)c2ccccc21 | -24% | -8% | 4% | -17% | i | -4%
Cc1cccc(OCc2nnc(SCC(=O)N(c3ccccc3)C3CCS(=O)(=O)C3)o2)c1 (stereo not drawn) | -17% | 21µM* | -13% | -5% | i | -22%
CC(=O)c1cccc(NC(=O)CN2C(=O)CC(c3ccc(C)cc3C)=Nc3ccccc32)c1 | 4% | . | -23% | -10% | . | .
COc1ccc2oc(-c3ccc(NC(=O)c4ccc(N5CCOCC5)c([N+](=O)[O-])c4)cc3)nc2c1 | -2% | -24% | -11% | -3% | ? | ?
O=C(NCCc1ccc(Cl)cc1)c1cnc2sc(N3CCCCC3)nn2c1=O | -2% | 40% | -4% | -3% | i | 5%
CCOC(=O)n1c2ccccc2c(=O)n1CCO | 0% | . | . | -2% | i | 9%
C[C@@]12C[C@@H](O)[C@H]3[C@@H](CCC4=CC(=O)CC[C@]43C)[C@H]1CC[C@H]2C(=O)CO | . | . | . | . | i | .
COC1CCC(C(=O)c2ccc3nc4c(cc3c2)CCCO4)CC1 (stereo not drawn) | . | . | . | . | . | 31µM*
CCCN(CCC)c1nc(-c2ccccn2)nc2ccccc12 | ? | 18µM* | -18% | -54% | ? | ?
Cc1ccc2nc(N(CCCN(C)C)C(=O)c3ccc(S(=O)(=O)N4CCc5ccccc5C4)cc3)sc2c1 | ? | 21µM* | ? | -105% | ? | ?
COc1ccc(S(=O)(=O)N2CCC(C(=O)N[C@@H](C)C(=O)NCc3cccnc3)CC2)cc1 | -5% | . | . | -6% | i | .
